Test in all cases: NCI-60 one-dose screen, 48 h (100 = growth as untreated, 0 = no growth, -100 = all killed)
The subject of one assay is NCI-H23 lung. Conditions: 10 µM unless noted.
A further assay relates to NCI-H226 lung. Particulars: 10 µM unless noted.
A further assay has as its system NCI-H322M lung. Conditions: 10 µM unless noted.
In another assay the test system is HOP-62 NSCLC. Conditions: 10 µM unless noted.
In a further assay the test system is HOP-92 NSCLC. Particulars: 10 µM unless noted.
The test system of the next assay is A549/ATCC NSCLC. Particulars: 10 µM unless noted.
The test system of a further assay is 786-0 renal. Conditions: 10 µM unless noted.
The next assay has as its system COLO 205 colon. Conditions: 10 µM unless noted.
Another assay concerns DU-145 prostate. Particulars: 10 µM unless noted.
The next assay concerns K-562 leukemia. Particulars: 10 µM unless noted.
In another assay the test system is MALME-3M melanoma. Conditions: 10 µM unless noted.
Another assay concerns MDA-MB-231 breast. Conditions: 10 µM unless noted.
Another assay concerns RXF 393 renal. Conditions: 10 µM unless noted.
The next assay deals with SF-268 CNS. Particulars: 10 µM unless noted.
Another assay concerns SF-295 CNS. Conditions: 10 µM unless noted.
A further assay concerns SF-539 CNS. Particulars: 10 µM unless noted.
The subject of a further assay is M14 melanoma. Particulars: 10 µM unless noted.
Another assay has as its system UACC-257 melanoma. Particulars: 10 µM unless noted.
Another assay relates to NCI-H460 lung. Particulars: 10 µM unless noted.
The next assay deals with NCI-H522 lung. Particulars: 10 µM.

SMILES strings stand for the structures. This is part of a sample that, as a whole, favours compounds with a hit. Of some 83,000 tested, about 20% had one in any assay.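 Percent growth is the endpoint: 0 to 100 indicates growth inhibition (40 means 60% inhibition), 0 means no net growth, and negative values indicate cell death.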 Values without a mark were called inactive. The source made the active and inactive calls. The calls were made as follows: active = growth percent below 10; inactive = the rest.

Drawing on PubChem BioAssay (NCI), this text covers growth for 9 compounds.

Turning to `O=[N+]([O-])c1ccc(NS(=O)(=O)c2ccc(Cl)c(Cl)c2)cc1`, the growth in the assay with NCI-H23 lung was 81.5%; in the assay with NCI-H226 lung, 82.5%; in the assay on NCI-H322M lung it was 111%; in the assay with HOP-62 NSCLC it was 82%; in the assay on HOP-92 NSCLC it was -1.71% (active); with A549/ATCC NSCLC, 75.1%. For the same compound, the growth in the assay on 786-0 renal was 76.5%; in the assay on COLO 205 colon it was 122%; with DU-145 prostate it was 94%; with K-562 leukemia, 66.3%; with MALME-3M melanoma, 88%; with MDA-MB-231 breast, 76%. The growth is 93.2% with RXF 393 renal; 97% in the assay with SF-268 CNS; 50.3% in the assay on SF-295 CNS; 82.6% with SF-539 CNS; 79% with M14 melanoma.
In the case of `COc1cc(-c2nc3sc4c(c3c(=O)[nH]2)CCCCCC4)cc(OC)c1OC`, the growth is 22.3% in the assay with NCI-H23 lung; 60.9% in the assay on NCI-H226 lung; 39% with NCI-H322M lung; 29.6% with HOP-62 NSCLC; 42.7% with HOP-92 NSCLC; 25.8% with A549/ATCC NSCLC. Besides, the growth was 40.7% with 786-0 renal; 12.1% with DU-145 prostate; 5.92% (active) in the assay with K-562 leukemia; 25.6% in the assay with MALME-3M melanoma; 7.21% (active) in the assay on MDA-MB-231 breast; 0.561% (active) in the assay with RXF 393 renal. Also, the growth in the assay on SF-268 CNS was 27.2%; in the assay with SF-295 CNS, 13.7%; in the assay with SF-539 CNS, -5.36% (active); in the assay on UACC-257 melanoma it was 63.7%; with M14 melanoma, 23.1%.
For the compound `c1ccc(CN=C(NCc2ccccc2)NCc2ccccc2)cc1`, the growth is 42.4% in the assay with NCI-H23 lung; 51.1% in the assay on NCI-H226 lung; 75.6% in the assay on NCI-H322M lung; 78.6% with HOP-62 NSCLC; 48.5% in the assay on HOP-92 NSCLC; 47.3% in the assay on A549/ATCC NSCLC. In addition, the growth is 73.1% in the assay on 786-0 renal; 41.3% with COLO 205 colon; 66.4% in the assay with DU-145 prostate; 35.7% in the assay on K-562 leukemia; 70.8% with MDA-MB-231 breast; 91.7% in the assay with RXF 393 renal. Also, the growth with SF-268 CNS is 63.8%; in the assay on SF-295 CNS, 30%; in the assay on SF-539 CNS, 93.6%; in the assay on UACC-257 melanoma it was -13.2% (active); in the assay on M14 melanoma, 52.9%.
In the case of `C=C(CN1CCc2c([nH]c3ccccc23)C1)c1ccc(C(=O)Nc2ccon2)cc1`, the growth was 85.9% in the assay on NCI-H23 lung; 92.7% with NCI-H226 lung; 125% in the assay on NCI-H322M lung; 88.2% in the assay on HOP-62 NSCLC; 101% in the assay on NCI-H460 lung; 31.5% in the assay with HOP-92 NSCLC. In addition, the growth with 786-0 renal was 96%; with COLO 205 colon, 83.6%; with K-562 leukemia it was 44.2%; with MALME-3M melanoma, 129%; with MDA-MB-231 breast, 78.6%; in the assay with SF-268 CNS, 97.1%. Further, the growth was 114% in the assay on SF-295 CNS, 90% in the assay on SF-539 CNS, 97.3% in the assay with UACC-257 melanoma and 95.6% in the assay on M14 melanoma.
`N#Cc1c(-c2ccccc2)cc(-c2ccccc2)n(CCC(=O)O)c1=O`: the growth is 72.9% in the assay on NCI-H23 lung; 69.2% in the assay on NCI-H226 lung; 91.2% in the assay on NCI-H322M lung; 51.9% in the assay with HOP-62 NSCLC; 74.8% in the assay with HOP-92 NSCLC; 46.6% in the assay on A549/ATCC NSCLC. The growth is 62.6% in the assay with 786-0 renal; 61.2% in the assay with COLO 205 colon; 81.5% in the assay with DU-145 prostate; 14.7% in the assay on K-562 leukemia; 51.4% in the assay with MALME-3M melanoma; 58.9% with MDA-MB-231 breast. The growth was 53% in the assay with RXF 393 renal; 67.4% in the assay with SF-268 CNS; 37.3% in the assay with SF-295 CNS; 62.5% with SF-539 CNS; 55.5% with UACC-257 melanoma; 25.5% in the assay on M14 melanoma.
`COc1cc(/C=C/C(=O)c2c(C)n([O-])c3ccccc3[n+]2=O)cc(OC)c1OC`: the growth was 54.9% in the assay on NCI-H23 lung; 86.5% in the assay with NCI-H226 lung; 49% with NCI-H322M lung; 105% in the assay on HOP-62 NSCLC; -0.517% (active) with HOP-92 NSCLC; 51.4% in the assay on A549/ATCC NSCLC. The growth is 65.9% in the assay on 786-0 renal; 55.9% with COLO 205 colon; 32.6% in the assay on DU-145 prostate; 21.8% in the assay on K-562 leukemia; 66.2% with MALME-3M melanoma; 78.9% in the assay with MDA-MB-231 breast. Further, the growth was 53.9% in the assay on RXF 393 renal; 43.6% in the assay on SF-268 CNS; 46.8% in the assay with SF-295 CNS; 75.5% with SF-539 CNS; 54.4% in the assay on UACC-257 melanoma; 60.2% in the assay on M14 melanoma.
As for `O=C(O)CCNS(=O)(=O)c1ccc(-c2ccccc2)cc1`, the growth was 98.4% with NCI-H23 lung; 92% in the assay on NCI-H226 lung; 129% with NCI-H322M lung; 103% with HOP-62 NSCLC; 83.9% in the assay with HOP-92 NSCLC; 98.4% in the assay on NCI-H522 lung. In addition, the growth in the assay on 786-0 renal is 106%; in the assay on COLO 205 colon, 111%; in the assay on DU-145 prostate, 127%; in the assay with K-562 leukemia, 114%; in the assay with MALME-3M melanoma, 112%; in the assay on MDA-MB-231 breast it was 123%. Further, the growth is 115% with SF-268 CNS; 131% with SF-295 CNS; 108% in the assay with SF-539 CNS; 87.5% with UACC-257 melanoma; 104% in the assay with M14 melanoma.
With `COc1ccc(/C=C/C(=O)c2cccc(NS(C)(=O)=O)c2)cc1`, the growth was 69.6% in the assay with NCI-H23 lung; 85.7% with NCI-H226 lung; 92.2% in the assay on NCI-H322M lung; 90.2% with HOP-62 NSCLC; 96.4% in the assay with NCI-H460 lung; 60.5% in the assay on HOP-92 NSCLC. In addition, the growth is 75.7% with 786-0 renal; 102% with COLO 205 colon; 42.6% in the assay with DU-145 prostate; 112% in the assay with MALME-3M melanoma; 80.5% with MDA-MB-231 breast; 82% with SF-268 CNS. The results for the growth in the assay on SF-295 CNS, in the assay on SF-539 CNS and in the assay with M14 melanoma were 92.1%, 94.7% and 97.3%, respectively.
For the compound `Cc1cc(Cl)ccc1Nc1nc(C(F)(F)F)ccc1C(=O)N/N=C/c1ccc(Cl)cc1`, the growth with NCI-H23 lung is 5.4% (active); with NCI-H226 lung it was 7.79% (active); in the assay on NCI-H322M lung it was -1.86% (active); with HOP-62 NSCLC it was -61.2% (active); in the assay with NCI-H460 lung, -5.33% (active); in the assay on HOP-92 NSCLC it was -24.1% (active). Further, the growth is -45% (active) in the assay on 786-0 renal; -18.7% (active) in the assay on COLO 205 colon; 5.71% (active) in the assay with K-562 leukemia; -0.888% (active) with MALME-3M melanoma; -22.5% (active) with MDA-MB-231 breast; 10.4% in the assay on SF-268 CNS. The growth in the assay on SF-295 CNS was -41.8% (active); with SF-539 CNS it was 0.0279% (active); with UACC-257 melanoma, 16.6%; in the assay on M14 melanoma it was 0.962% (active).
